# Experimental data reported in PubChem BioAssay AID651949 (Broad Institute, 2012).
# Potency and affinity values are given separately. Active and inactive are the calls of the source.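 How the source made its calls: active means compounds lowering cell ATP signal whose fitted half-maximal concentration is at most twice the top tested dose; inconclusive means flat curve with 30 to 70% signal loss, or poor fit; inactive means the rest.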
# Experiment: HEK293T cell cytotoxicity, dose response, cytotoxicity control, CellTiter-Glo luminescence, dry powder, set 6 (AID 651949)
# Details: HEK293T viability, CellTiter-Glo ATP luminescence, 48 h; series mostly up to 26 µM; activity change, negative = cytotoxicity: at the top concentration
row,SMILES,"activity change, negative = cytotoxicity"
1,Cc1ccc(-c2nnc(SCc3ccccc3)o2)cc1,-14.3% (inactive)
2,c1ccc(CCc2nnc(SCc3ccccc3)o2)cc1,-20.1% (inactive)
3,c1ccc(-c2nnc(SC(c3ccccc3)c3ccccc3)o2)cc1,-24.1% (inactive)
4,CS(=O)(=O)c1ccccc1-c1nnc(SCc2ccccc2)o1,-29.6% (inactive)
5,c1ccc(COc2nnc(-c3ccccc3)o2)cc1,5.38% (inactive)
6,c1ccc(CSc2nnc(-c3cccnc3)o2)cc1,-4.32% (inactive)
7,O=C(Cc1ccccc1)c1nnc(-c2ccccc2)o1,-21.1% (inactive)
8,FC(F)(F)Oc1ccc(CSc2nnc(-c3ccccc3)o2)cc1,14.6% (inactive)
9,FC(F)(F)Oc1cccc(-c2nnc(SCc3ccccc3)o2)c1,1.38% (inactive)
10,c1ccc(Cn2cc(CSc3nnc(C4CCC4)o3)nn2)cc1,12.5% (inactive)
11,Fc1ccccc1-c1nnc(SCc2ccccc2)o1,25.8% (inactive)
12,c1ccc(CCc2nnc(-c3ccccc3)o2)cc1,-22.1% (inactive)
13,Clc1ccc(CSc2nnc(-c3ccccc3)o2)cc1,-5.48% (inactive)
14,c1ccc(-c2ccc(CSc3nnc(-c4ccccc4)o3)cc2)cc1,-12.2% (inactive)
15,c1ccc(CSc2nnc(-c3cnco3)o2)cc1,-14.8% (inactive)
16,Fc1ccc(CSc2nnc(-c3ccncc3)o2)cc1,7.15% (inactive)
17,c1ccc(-c2nnc(SC3CCCCC3)o2)cc1,-2.18% (inactive)
18,Fc1ccc(CSc2nnc(-c3ccc(Cl)cc3)o2)cc1,4.47% (inactive)
19,FC(F)(F)c1cccc(-c2nnc(SCc3ccccc3)o2)c1,-5.54% (inactive)
20,N#Cc1ccc(-c2nnc(SCc3ccccc3)o2)cc1,-23% (inactive)

row,SMILES,"activity change, negative = cytotoxicity"
1,COc1ccc(-c2nnc(SCc3ccccc3)o2)cc1,-4.21% (inactive)
2,Fc1cccc(CSc2nnc(-c3ccccc3)o2)c1,9.95% (inactive)
3,N#Cc1cccc(CSc2nnc(-c3ccccc3)o2)c1,-16.9% (inactive)
4,c1ccc(-c2nnc(SCc3ccccn3)o2)cc1,-12.5% (inactive)
5,Cc1ccccc1CSc1nnc(-c2ccccc2)o1,-19.8% (inactive)
6,c1ccc(Cn2cc(CSc3nnc(-c4ccccc4)o3)nn2)cc1,2.94% (inactive)
7,c1ccc(CSc2nnc(-c3ccccc3)s2)cc1,-22% (inactive)
8,COCCOCCSc1nnc(-c2ccccc2)o1,15% (inactive)
9,Clc1ccc(-c2nnc(SCc3ccccn3)o2)cc1,2.91% (inactive)
10,c1ccc(-c2nnc(SCCN3CCN(c4ccccc4)CC3)o2)cc1,-23.5% (inactive)
11,[O-][n+]1ccccc1CSc1nnc(-c2ccccc2)o1,-25.5% (inactive)
12,Cc1nnc(SCc2ccccc2)o1,-5.62% (inactive)
13,FC(F)(F)CNCCSc1nnc(-c2ccccc2)o1,-0.89% (inactive)
14,O=S(Cc1cn(-c2ccccc2)nn1)c1nnc(-c2ccc(Cl)cc2)o1 (centres undefined),10.6% [at 12 µM] (inactive)
15,COc1ccccc1CSc1nnc(-c2ccccc2)o1,-4.23% (inactive)
16,c1ccc(CSc2nnc(C3CCCCC3)o2)cc1,-21.4% (inactive)
17,Fc1cccc(-c2nnc(SCc3ccccn3)o2)c1,-20.9% (inactive)
18,Clc1ccc(-c2nnc(SCc3cn(-c4ccccc4)nn3)o2)cc1,13.4% (inactive)
19,c1ccc(-c2nnc(SCc3cscn3)o2)cc1,-17% (inactive)
